In the library only some 3.1% were active in any assay of this set; here they are far more common.
DRD3 agonist = activates the human D3 dopamine receptor. P35462. D3R DiscoveRx beta-arrestin cells, luminescence, 90 min. max activation, %. actives 0.58% (n = 410,000). AID 652048; in the data active means max activation above about 30%; further: 0% is about no effect
Target sequence (P35462 whole entry, looked up): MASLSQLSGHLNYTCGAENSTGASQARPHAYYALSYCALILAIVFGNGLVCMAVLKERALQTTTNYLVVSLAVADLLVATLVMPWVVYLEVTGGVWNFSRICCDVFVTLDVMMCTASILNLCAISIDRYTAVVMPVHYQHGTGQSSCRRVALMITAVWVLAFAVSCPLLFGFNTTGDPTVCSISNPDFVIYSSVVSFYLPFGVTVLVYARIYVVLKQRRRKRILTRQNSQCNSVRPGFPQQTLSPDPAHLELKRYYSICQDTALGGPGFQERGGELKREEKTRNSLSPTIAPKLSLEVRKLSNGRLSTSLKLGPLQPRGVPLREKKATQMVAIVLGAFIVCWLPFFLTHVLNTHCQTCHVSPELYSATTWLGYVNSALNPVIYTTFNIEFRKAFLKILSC
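Agonist-mode cell screen: cells plated at 1500/well and incubated overnight at 37 °C, then exposed to library compounds for 90 min at 37 °C. Detection reagent was added for 30–60 min at room temperature, and luminescence was read.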
D3 antag = blocks the human D3 dopamine receptor. actives 2.5% (n = 360,000). max response, negative = inhibition, %. P35462. AID 652054. D3R cells, DiscoveRx beta-arrestin luminescence, antagonist mode; hits give low values; in the data active means max response below about -50%; inconclusive means no clear call, values can overlap the other calls; further: on the % scale 0 is the no-effect control and ±100 the full control effect
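Cells plated overnight at 1500 cells/well, then exposed to library compounds with dopamine controls for 90 minutes at 37 degrees C. DiscoveRx reagent added for 30–60 minutes at room temperature; luminescence read, quantitative HTS format.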
uPA generation = cell surface uPA generation inhibition; actives 0.31% (n = 330,000); Potency, µM (series often up to 38.3 µM), for the others: top-dose activity change, negative = inhibition, hits mostly inhibitors; cell surface uPA generation assay, qHTS; active means well fitted inhibition curve with a large enough effect; inconclusive means small, poorly fitted or top-dose-only effect; inactive means no such curve, though single readings can be large or run the other way; tested in mouse RAW 264.7 cells; further: potency means the concentration at half of the fitted maximal effect; on the % scale 0 is the no-effect control and ±100 the full control effect; nearly all actives have a fitted effect of over 55% in size
RGS4 inhibitor = inhibitors of human regulator of G protein signaling 4. P49798. Transcreener GDP fluorescence polarization, RGS4-accelerated GTP hydrolysis. Potency, µM (series often up to 114 µM), for inactives: at the top dose activity change, negative = inhibition, usual class: inhibitors. actives 0.039% (n = 390,000). AID 504845; active means well fitted inhibition curve with a large enough effect; inconclusive means small, poorly fitted or top-dose-only effect; inactive means no such curve, though single readings can be large or run the other way; further: potency means the concentration at half of the fitted maximal effect; on the % scale 0 is the no-effect control and ±100 the full control effect; nearly all actives have a fitted effect of over 75% in size
Target sequence (P49798 whole entry, looked up): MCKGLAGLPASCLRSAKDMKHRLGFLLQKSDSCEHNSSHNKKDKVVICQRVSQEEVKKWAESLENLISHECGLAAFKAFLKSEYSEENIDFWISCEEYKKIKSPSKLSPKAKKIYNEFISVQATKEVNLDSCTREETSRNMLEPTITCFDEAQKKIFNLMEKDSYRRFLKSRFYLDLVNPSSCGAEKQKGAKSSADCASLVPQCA
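MLSMR compounds (23 nl, pin-transferred) preincubated 10 min at room temperature with a 500nM (2x) first reagent, then RGS4 at 900nM (2x) plus Transcreener GDP mix added; fluorescence polarization (620/688 nm) read before and after 90 min at 30 °C.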
Starred values were filed as active, the others as inactive; ? = inconclusive; / = not tested or not shown; [ ] = dose if it differs, or a comment.

SMILES | DRD3 agonist | D3 antag | uPA generation | RGS4 inhibitor
COc1cccc(CN2CCN(C3CCN(c4ccccc4C)CC3)CC2CCO)c1 (configuration not stated) | -5 | -60* | 5% | -5%
COc1ccc(CNC(=O)NC2CCCCC2)cc1 | 4 | -19 | -15% | 19%
O=C(NCCCN1CCOCC1)c1ccc2c(c1)N(Cc1cccc(Cl)c1)C(=O)c1ccccc1S2=O (configuration not stated) | -2 | -6 | -18% | -4%[56.9 µM]
CN(C)CCC=C1c2ccccc2CCc2ccccc21 | -11 | -20 | 20% | -13%[56.9 µM]
Cc1cc2oc3c(c(=O)c2cc1C)C(c1cccc(Br)c1)N(Cc1ccco1)C3=O (configuration not stated) | 2 | -16 | 11% | -30%
O=C(c1cccc(F)c1)N1CCN(C2CCCCC2)CC1 | -17 | -28 | -2% | 1%
Cc1ccc(C2=Nc3ccccc3N(CC(=O)Nc3ccccc3F)C(=O)C2)cc1C | -9 | / | / | -6%
O=C(Nc1ccc2c(c1)OCCO2)C(CCc1ccccc1)N1CCC(Cc2ccccc2)CC1 (configuration not stated) | -14 | -69* | / | /
CCC1CN(C(=O)N2CCC(C(=O)NCCc3ccccc3Cl)CC2)c2cc(C)ccc2O1 (configuration not stated) | -7 | / | / | -12%
COc1ccc(-c2cc(C(=O)O)[nH]n2)cc1OC | 1 | -21 | -5% | 3%
COC(=O)C(F)(Sc1c(C)n(C)n(-c2ccccc2)c1=O)C(F)(F)F (configuration not stated) | -1 | -60* | 13% | 10%
O=C1/C(=C/c2ccccc2)CN(C(=O)CCN2CCOCC2)C/C1=C\c1ccccc1 | -19 | -77* | 17% | ?
COc1ccc2c(c1)CC(NC(=O)Nc1cc(Cl)ccc1OC)CO2 (configuration not stated) | -28 | / | / | -21%
CCOC(=O)C1CCN(Cc2ccc(F)c(F)c2)CC1 | -30 | ? | -3% | 10%
COc1cccc(-c2sc3ccc(OC)cc3c2C#CC2(O)CCCCC2)c1 | 12 | 72 | 0% | 13%
c1ccc(-c2nnc(CN3CCN(c4ccccc4)CC3)o2)cc1 | 55* | -17 | 9% | 5%
CCSc1ccc([C@@H]2[C@H]3C(=O)N(CC)C(=O)[C@H]3[C@]3(C(=O)OC)CCCCN23)cc1OC | 63* | 56 | 10% | -19%
CC1CCCN(Cc2c(O)ccc3c(=O)c(-c4ccccc4Cl)c(C(F)(F)F)oc23)C1 (configuration not stated) | 5 | / | / | 7%
CN1CCN(c2oc(-c3ccccc3Cl)nc2S(=O)(=O)c2ccccc2)CC1 | -7 | -79* | -1% | 3%
Cc1nn2c(N3CCN(c4ccccn4)CC3)cc(C(C)C)nc2c1-c1ccccc1 | 0 | -56* | 4% | 25%
CC1CCCN(CCOCCOc2ccc(Br)cc2Cl)C1 (configuration not stated) | 0 | -82* | 4% | -6%
CO[C@H]1C[C@H](O[C@H]2[C@H](C)O[C@@H](O[C@@H]3/C(C)=C/C[C@@H]4C[C@@H](C[C@]5(C=C[C@H](C)[C@@H](C6CCCCC6)O5)O4)OC(=O)[C@@H]4C=C(C)[C@@H](O)[C@H]5OC/C(=C\C=C\[C@@H]3C)[C@]54O)C[C@@H]2OC)O[C@@H](C)[C@@H]1O | 2 | / | / | /
CC(C)c1ccccc1NC(=O)CNCCOc1ccccc1F | 44* | ? | -4% | 13%
OC(COc1cccc2ccccc12)CN1CCOCC1 (configuration not stated) | -10 | -18 | 4% | 8%
CO[C@H](C(=O)N(C)C[C@@H]1OCc2ccccc2-c2c(n(C)c3ccccc23)C(=O)N([C@H](C)CO)C[C@@H]1C)c1ccccc1 | -1 | -24 | / | /
SMILES | DRD3 agonist | D3 antag | uPA generation | RGS4 inhibitor
Cc1oc(-c2cccs2)nc1CN1CCC(CO)(CCOc2ccccc2)CC1 | -12 | -89* | 3% | 7%
Cc1ccc(N2CCN(C(=O)CCS(=O)(=O)c3cc4c(cc3Cl)NC(=O)CO4)CC2)c(C)c1 | 9 | / | / | -22%
CN(C)C(CNC(=O)c1ccc(Cl)c(S(=O)(=O)N2CCCCCC2)c1)c1ccccc1 (configuration not stated) | -25 | -81* | ? | 14%
CN1CCCN(c2cc(-c3ccc4ccccc4c3)nc3ccnn23)CC1 | -12 | -67* | / | /
O=C(CN1C(=O)CCc2cc(S(=O)(=O)N3CCOCC3)ccc21)NCc1ccc(F)cc1 | 3 | / | / | 3%
Brc1ccc(Oc2ncc(CN3CCN(c4ccccc4)CC3)s2)cc1 | 33* | -60* | 0% | -4%
CCOC(=O)C1(CC2CC2)CCN(Cc2ccc(OC)cc2F)CC1 | -18 | -68* | -2% | 13%
O=C(Cn1nnc(-c2ccccc2)n1)N/N=C/c1cccc([N+](=O)[O-])c1O | 5 | -9 | -13% | 10%
COc1cc(-c2cc3nc(NCc4ccco4)ccn3n2)cc(OC)c1OC | 6 | -75* | / | /
COC(=O)c1[nH]c2ccccc2c1NC(=O)CN1CCCCCC1 | 8 | -53* | -7% | -35%
S=C(Nc1ccc(Cl)cc1)NC1CCN(Cc2ccccc2)CC1 | -21 | -60* | 2% | 21%
COc1cccc(C(=O)CN2C3=NCCCN3c3ccccc32)c1 | -2 | -62* | -3% | 7%
CCCC(=O)Nc1ccc(NC(=O)CCc2ccccc2)cn1 | 6 | -56* | -6% | -74%[11.4 µM]
O=C(Nc1cccc2ccccc12)c1ccc([N+](=O)[O-])o1 | 1 | -16 | ? | 19%
Cc1ccc(OCCCC(=O)Nc2ccc3c(c2)OCO3)cc1 | 7 | -52* | -6% | 2%
O=C(OCCN1CCN(c2ncc(C(F)(F)F)cc2Cl)CC1)c1ccc(F)cc1 | -20 | ? | 1% | 6%
COc1ccc(CCNC(=O)c2cc(-c3ccc(C)cc3)nc3n[nH]c(-c4ccccc4)c23)cc1OC | 74* | / | / | -13%
CCCCNC(=O)O[C@@H]1C[C@H]2CCCC(=O)N3CC[C@@H](C1)[C@@H]23 | 33* | -4 | -5% | -1%
Cc1ccc(S(=O)(=O)N2CCCCC2CCNC(=O)C(=O)NCc2ccncc2)cc1 (configuration not stated) | -1 | -3 | -3% | -34%
Cc1nc(Nc2ccc(S(=O)(=O)N3CCCCC3C)cc2)c2nnn(Cc3ccccc3)c2n1 (configuration not stated) | -5 | -59* | 0% | -10%
CCn1cc(C(=O)NCC2CCCO2)c(=O)c2cc(S(=O)(=O)N(C)C3CCCCC3)ccc21 (configuration not stated) | -1 | -52* | 2% | -8%
COc1cccc(-c2sc3ccc(OC)cc3c2-c2ccc(O)cc2)c1 | -25 | 3 | 25% | 0%
O=C(COc1ccc(Cl)cc1)NCC(c1ccco1)S(=O)(=O)c1ccccc1 (configuration not stated) | -25 | / | / | -5%
O=C(Cc1ccc(N2CCNC2=O)cc1)N1CCCC(Nc2cccc(F)c2)C1 (configuration not stated) | -1 | 1 | 1.4µM* | 11%
Cn1nc(-c2ccc(OCC(=O)Nc3cccc(C(F)(F)F)c3)cc2)c2ccccc2c1=O | 2 | / | / | -34%

Source: PubChem
